The list is not random: actives were taken first. Their share in the collection is about 21%.
Pf growth 96h: inhibits malaria parasite growth, 96 h. P. falciparum luciferase reporter growth, 96 h. Potency, µM (titrated, usually from 28.7 µM), inactives show top-dose activity change, negative = inhibition, actives largely listed as inhibitors. hit rate 6.9% among 320,000; also: potency is read from the fitted curve at half-maximal effect; % is scaled to controls: 0 for no effect and ±100 for the full control effect
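Cell-based qHTS: luciferase-tagged P. falciparum in erythrocytes (2% hematocrit, 0.05% parasitemia final) incubated with compounds for 96 hours, 37 C, 5% CO2; luciferase detection reagent then added and luminescence measured.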
Cycloheximide cs: affects cycloheximide protein synthesis inhibition readout, counter-screen. cell reporter, cycloheximide protein synthesis inhibition counterscreen. max response, %. hit rate 12% among 300,000; in the data active = max response mostly above about 13%, no sharp cut-off; inactive = mostly below about 14%; also: read at 38.3 µM for the half of the compounds with a filed dose; 0% is about no effect
Shiga inhibitor: blocks Shiga toxin action in Vero cells; Vero cells, Shiga toxin protein synthesis inhibition reporter; inhibition, % at 38.7 µM; hit rate 9.2% among 290,000; in the data active = inhibition mostly above about 28%, no sharp cut-off; inactive = mostly below about 43%; also: 0% is about no effect
HCV inh: inhibitors of hepatitis C virus infection; hit rate 3.4% among 340,000; Potency, µM (titrated, usually from 41.8 µM), without a hit: at the highest dose activity change, negative = inhibition, actives largely listed as inhibitors; Huh7.5.1 HCVcc-Cre infection, luciferase reporter, 44 h; also: potency is read from the fitted curve at half-maximal effect; % is scaled to controls: 0 for no effect and ±100 for the full control effect
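Compounds are dispensed onto cells plated 4 h earlier at 1,000 per well, with HCVcc-Cre virus (about 0.5 moi) added next. Following 44 h of culture, luminescent signal is measured for 15 sec after 15 min with substrate at room temperature.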
HCMV inh: inhibitors of human cytomegalovirus; activity change, negative = inhibition, % at 57.5 µM; hit rate 4.5% among 410,000; HFF cells, HCMV-luciferase reporter, 72 h; active compounds read low; in the data active = activity change below about -60%; inconclusive = no clear call, values can overlap the other calls; inactive = above about -39%; also: % is scaled to controls: 0 for no effect and ±100 for the full control effect
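Inhibition of viral replication was scored as loss of reporter luminescence in HFFs infected with HCMV-luciferase (MOI 1 PFU/cell) for 72 h; compounds tested at 2 doses, normalized to buffer and Salinomycin controls.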
Pf growth 48h: P. falciparum growth inhibition at 48 hours (one generation); P. falciparum luciferase growth in erythrocytes, 48 h; Potency, µM (doses to about 28.7 µM), for inactives: top-dose activity change, negative = inhibition, usual class: inhibitors; hit rate 5.9% among 310,000; also: potency is read from the fitted curve at half-maximal effect; % is scaled to controls: 0 for no effect and ±100 for the full control effect
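Firefly luciferase activity from engineered P. falciparum reports growth; inhibitors lower the luminescent signal. Cultures contained 2% hematocrit erythrocytes at 0.1% final parasitemia.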
Numbers without * were called inactive; ? = inconclusive; · = not tested or not shown. Unless noted, calls follow the shape of the dose curve; as a rule, active = well fitted inhibition curve with a large enough effect; inconclusive = small, poorly fitted or top-dose-only effect, or another doubt; inactive = no such curve, though single readings can be large or run the other way.

SMILES	Pf growth 96h	Cycloheximide cs	Shiga inhibitor	HCV inh	HCMV inh	Pf growth 48h
COc1ccccc1N1CC(C(=O)Nc2nnc(SCc3ccccn3)s2)CC1=O (stereo unspecified)	?	6.5	15.3	0.2%	-27.0	?
CCOC(=O)N1CCN(C(=S)NC(=O)c2ccc(F)c(F)c2)CC1	21.4%	1.1	-6.7	25.8%	-89.1*	-4.8%
COCCNC(=O)CN1CCC(NC(=O)c2ccco2)CC1	20.2%	22.5*	49.5	16.0%	13.7	20.2%
COC(=O)c1ccc(/C=C(\C#N)c2nc3ccccc3s2)cc1	18.1%	12.4	36.9	-15.7%	-5.3	35.1%
c1cnc(SCCOc2ccc3c(c2)CCC3)nc1	326.2%	35.9*	75.3*	9.3%	74.8	·
CCN(CC)c1ccc(NC(=O)CCN2C(=O)c3ccccc3S2(=O)=O)c(C)c1	2.9%	·	·	4.5%	-13.6	-11.4%
CCOc1ccc(Br)cc1S(=O)(=O)Nc1ccc(N2CCOCC2)cc1	?	-4.1	-17.7	-6.0%	16.1	·
COc1ccc(-c2nc(C)c(CCNC(=O)c3ccccc3Br)s2)cc1OC	·	·	·	·	167.1	·
Nc1nc2ccc(C(=O)N3CCCCC3)cc2s1	4.15µM*	-2.1	-1.8	16.3%	-38.1	11.9%
C[C@]1(O)CC(=O)C=C[C@H]1Nc1ccccc1	·	·	·	-14.1%	?	·
CCC(C)Nc1nc(Cl)nc(NCCOc2ccccc2)n1 (stereo unspecified)	?	33.3*	30.6	?	-30.6	4.7%
CN(C)c1cccc(NC(=O)c2ccco2)c1	85.8%	17.8	26.0	11.6%	11.9	-10.6%
O=C(Nc1nc(-c2ccccc2)cs1)c1ccco1	3.4%	88.9*	121.7*	-20.7%	116.3	81.5%
CCOC(=O)C1(CCOc2ccccc2)CCN(Cc2ccc(-n3cccn3)cc2)CC1	?	-2.4	13.8	2.51µM*	-61.4*	14.7µM*
Cc1cccc(C)c1NC(=O)/C(C#N)=C/c1cccs1	?	-1.0	-2.0	-11.6%	-7.3	?
CN(CCc1ccccc1)C(=O)c1cc(COc2cccc(C(F)(F)F)c2)on1	-5.6%	23.5*	60.4*	?	-11.3	58.4%
Cc1ccc(SCC(=O)Nc2cccc(C)c2)cc1	?	18.8*	24.0	?	-2.2	17.2%
COc1cc2c(cc1NC(=O)C(C)Oc1ccccc1)oc1ccccc12 (stereo unspecified)	·	·	·	·	36.8	·
C/C(N)=C(/C#N)C(=O)COC(=O)C1CCC(C(C)(C)C)CC1 (stereo unspecified)	·	16.0*	56.0*	24.5%	-11.5	-11.7%
C/C(=N\NC(=O)c1cccc(S(=O)(=O)N2CCCC2)c1)c1ccc(F)cc1	?	·	·	-14.3%	-31.6	?
c1ccc(CSc2nnc3c(n2)OC(c2ccco2)Nc2ccccc2-3)cc1 (stereo unspecified)	-4.7%	26.0*	86.3*	-18.2%	·	?
COc1cccc(Oc2nc(N)ncc2[N+](=O)[O-])c1	-18.1%	15.0	-6.0	2.7%	0.9	-0.8%
CCOC(=O)c1c(C)oc2c(Cl)cc(NS(=O)(=O)c3ccc(Cl)c(C)c3)cc12	·	·	·	·	12.7	·
O=C(Nc1ccc(F)cc1F)Nc1csc2ccccc12	?	41.9*	117.2*	?	-18.1	4.65µM*
Cc1ccc(Cl)cc1N1CCN(C(=O)c2sc3nc4n(c(=O)c3c2C)CCC4)CC1	·	·	·	·	-4.1	·
SMILES	Pf growth 96h	Cycloheximide cs	Shiga inhibitor	HCV inh	HCMV inh	Pf growth 48h
CC(C)N(C(=O)CN1CCC(c2nc3ccccc3[nH]2)CC1)C(C)C	-14.8%	-3.8	-8.3	-0.1%	-19.5	-0.4%
CCCc1nc(SCC(=O)N2CCCc3ccccc32)c2c(=O)n(C)c(=O)n(C)c2n1	?	3.6	10.7	10µM*	·	?
Cc1ccc(C(=O)c2oc3ccccc3c2NC(=O)Cc2coc3c(C)c(C)ccc23)cc1	·	·	·	·	-10.7	·
CCCNC(=O)c1c(CSc2ccccc2)noc1C(=O)NCc1ccccc1	14.7µM*	2.2	-1.2	?	11.9	?
S=C(c1ccc(-c2ccc(Br)cc2)o1)N1CCOCC1	275.4%	50.6*	91.8*	?	124.8	180.7%
O=C(N/N=C/c1ccc(N2CCOCC2)s1)c1ccc(O)cc1	·	·	·	·	30.2	·
CCCCCCCCN1C(=O)[C@@H](CC(=O)NCCC(C)C)C[C@@]2(C(=O)OC)C1=C[C@H](C1CCCC1)O[C@@H]2C	·	·	·	·	31.0	·
CCN(Cc1ccccc1)C(=O)CN1C(=O)CSc2ccc(S(=O)(=O)N(CC)CC)cc21	·	·	·	·	-7.5	·
Cc1ccc(/C([O-])=C(/C(=S)NCc2ccccc2)[n+]2ccccc2)cc1[N+](=O)[O-]	-21.7%	-3.3	-5.4	-5.0%	28.4	8.6%
CCCNC(=O)C1CC(=O)N(c2ccc(OCc3ccc(F)cc3)cc2)C1 (stereo unspecified)	?	33.3*	112.4*	-8.2%	141.7	243.1%
COc1cccc(C(=O)Nc2ccccc2-c2nc(-c3ccc(C)cc3)no2)c1	·	·	·	·	53.5	·
O=C(N/N=C/c1cccnc1)c1[nH]ncc1Br	11.4%	36.6*	49.6*	24.7%	52.5	18.8%
COc1cccc(NC(=S)/C(=C(\[O-])c2ccc([N+](=O)[O-])cc2)[n+]2ccccc2)c1	-12.6%	23.8*	65.8*	-9.3%	-28.0	0.0%
CCOc1ccc(/C(O)=C2/C(=O)C(=O)N(CCOCCO)C2c2ccccc2)cc1 (stereo unspecified)	29.5%	18.1*	21.2	-0.8%	30.1	15.3%
COCCNC(=O)/C(C#N)=C/c1ccc2c(c1)OCO2	?	19.1*	41.4*	7.1%	-1.1	8.5%
COc1cc(/C=C2\S/C(=N/S(=O)(=O)Cc3ccccc3)NC2=O)c([N+](=O)[O-])cc1OC	8.28µM*	-2.4	-13.3	-2.6%	-36.4	?
Cc1ccc(NC2c3ncccc3C(=O)N2C2CCCCC2)cc1C (stereo unspecified)	33.1%	6.8	16.6	-11.8%	45.0	10.4µM*
C#CC(C)(O)C1CC(CC(=O)O)C1(C)C (stereo unspecified)	·	·	·	7.8%	·	·
CCc1ccc(-c2csc3[n+]2CCN3C(C)=O)cc1	?	5.4	19.6	?	-9.9	2.94µM*
